Molecules are shown by their SMILES. A number with no mark means an inactive call. Inconclusive results are not listed. Activity calls are given as the source filed them.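 The calls were made as follows, unless noted: active = compounds whose dose series gives a full or clear partial fitted curve of increased nuclear translocation; inconclusive = weak partial curve or effect only at the top dose; inactive = no dose-dependent translocation response.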

The target in assay [1] is Glucocorticoid receptor (Homo sapiens) (UniProt P04150). The assay is described as follows: GR-GFP Redistribution (AID 450). Also: potency is read from the fitted curve at half-maximal effect.
For assay [2], the target named is Mitogen-activated protein kinase 10 (Mus musculus) (UniProt Q61831). The assay is described as follows: JNK3 AlphaScreen Assay (AID 530; active = well fitted curve in either direction with a large enough effect, not every such curve was filed as active;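 also: kinase came from lysate of stimulated human HepG2 cells; signal reports phosphorylation of biotinylated GST-cJun 1-79 at Ser73 with 10 µM ATP; series mostly up to about 57 µM; % is scaled to controls: 0 for no effect and ±100 for the full control effect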). In a few lines:
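qHTS format: compounds tested as titrations against IL-1beta/TNF-alpha-activated HepG2 lysate JNK3 with biotin-GST-cJun substrate and 10 uM ATP at room temperature. Loss of anti-phospho-cJun AlphaScreen signal indicates inhibition.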
For orientation: Bead proximity is the source of the signal in Alpha formats.

In assay [3] the target is Glucocorticoid receptor (Homo sapiens) (UniProt P04150). The assay is described as follows: GR-EFC Redistribution (AID 451; calls by dose curve; also: potency is read from the fitted curve at half-maximal effect). Conditions: CHO-K1 GR-EFC translocation, beta-gal luminescence, 2 h. In a few lines: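 CHO-K1 cells expressing nuclear EA and GR-ED fragments of b-gal; compounds titrated up to 46 uM final, 2 h at 37 C. GR nuclear translocation read as complemented b-gal luminescence after 1 h RT detection.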

Assay [4] deals with 3',5'-cyclic-AMP phosphodiesterase 4B (Homo sapiens) (UniProt Q07343). The assay is described as follows: qHTS Assay for Inhibitors of PDE-IV (AID 607; active = well fitted activation curve with a large enough effect in the main read-out, with a control signal flat, not every such curve was filed as active; also: % of control where 0% means no effect). In a few lines:
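Live HEK293 cells with a modified cyclic nucleotide-gated (CNG) channel report intracellular cAMP via membrane-potential dye fluorescence (ex 535/em 590 nm). Endogenous PDE-IV was targeted. Compounds were tested at up to 22.9 uM final; RO 20-1724 100 uM served as control.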

Assay [5] addresses Cytochrome P450 2C9 (Homo sapiens) (UniProt P11712). The assay can be described thus: qHTS Assay for Inhibitors and Substrates of Cytochrome P450 2C9 (AID 883; active = well fitted curve in the direction sought with a large enough effect; an effect the other way counts as inactive or inconclusive; also: nearly all actives have a fitted effect of over 60% in size; also: potency is read from the fitted curve at half-maximal effect; as to activity change, negative = inhibition: % is scaled to controls: 0 for no effect and ±100 for the full control effect). A digest of the protocol:
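Signal: luciferase luminescence reporting luciferin produced by CYP2C9. Conditions: 10nM enzyme, Luciferin-H 100uM at KM, 25mM KPO4, 37C, 60 min NADPH-driven reaction. Reference: 57uM sulphaphenazole as 100% inhibition.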
On the technique in general: In qHTS, concentration-response curves come from the screen itself.

Assay [6] concerns the target Cytochrome P450 2D6 (Homo sapiens) (UniProt P10635). The assay is described as follows: qHTS Assay for Inhibitors and Substrates of Cytochrome P450 2D6 (AID 891; active = well fitted curve in the direction sought with a large enough effect; an effect the other way counts as inactive or inconclusive; also: nearly all actives have a fitted effect of over 60% in size; also: potency is read from the fitted curve at half-maximal effect;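 as to activity change, negative = inhibition: luciferin methyl ether substrate demethylated by CYP2D6 with NADPH regeneration; % is scaled to controls: 0 for no effect and ±100 for the full control effect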). In a few lines:
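Human CYP2D6 (5 nM) with 30 uM Luciferin-ME EGE (at Km) in 100 mM KPO4, compound preincubated 10 min, then NADPH regeneration system for 60 min at room temperature. Luciferin read by luminescence; normalized to 1.43 uM quinidine.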

Assay [7] deals with Cytochrome P450 2C19 (Homo sapiens) (UniProt P33261). The assay is described as follows: qHTS Assay for Inhibitors and Substrates of Cytochrome P450 2C19 (AID 899; active = well fitted curve in the direction sought with a large enough effect; an effect the other way counts as inactive or inconclusive; also: nearly all actives have a fitted effect of over 60% in size; also: potency is read from the fitted curve at half-maximal effect). In a few lines: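 Signal comes from luciferase acting on luciferin released by CYP2C19-mediated hydroxylation of Luciferin-H EGE, 10uM (KM). Assay mix: 5nM enzyme, 50mM KPO4; 60 min at 37C with NADPH regeneration. Data normalized against 57uM ketoconazole.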

Assay [8] concerns the target Tumor susceptibility gene 101 protein (Homo sapiens) (UniProt Q99816). The assay is described as follows: qHTS Assay for Iinhibitors of HIV-1 Budding by Blocking the Interaction of PTAP/TSG101: Hit Validation (AID 651600; active = well fitted curve in the direction sought with a large enough effect; an effect the other way counts as inactive or inconclusive; also: % is scaled to controls: 0 for no effect and ±100 for the full control effect; nearly all actives have a fitted effect of over 70% in size). In a few lines:
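FITC-PTAP peptide (50 nM final) binding to Tsg101 binding domain (10 uM final) was measured by polarization after 20 min at r.t. with compounds, in 10 mM HEPES pH 7.5 buffer with 0.15 M NaCl and 0.01% Tween 20.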

The target in assay [9] is Cytochrome P450 3A4 (Homo sapiens) (UniProt P08684). The assay is described as follows: qHTS Assay for Inhibitors and Substrates of Cytochrome P450 3A4 (AID 884; active = well fitted curve in the direction sought with a large enough effect; an effect the other way counts as inactive or inconclusive; also: potency is read from the fitted curve at half-maximal effect; nearly all actives have a fitted effect of over 50% in size). A digest of the protocol: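 20 nM human CYP3A4 with 25 uM Luciferin-PPXE (at KM) in 200 mM KPO4, preincubated 10 min with compound; NADPH regeneration started a 60 min RT reaction. Luciferin detected by luminescence, normalized to 57 uM ketoconazole as full inhibition.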

Assay [10] shares this target. The assay is described as follows: qHTS Assay for Activators of Cytochrome P450 3A4 (AID 885; active = well fitted curve in the direction sought with a large enough effect; an effect the other way counts as inactive or inconclusive; also: nearly all actives have a fitted effect of over 65% in size). A digest of the protocol: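 Quantitative HTS format: compounds preincubated with 20nM human CYP3A4 and Luciferin-PPXE substrate at KM, reaction started by NADPH regeneration, stopped after 60 min, luciferase luminescence read 20 min later.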
Assay [11] has as its target DNA dC->dU-editing enzyme APOBEC-3G (Homo sapiens) (UniProt Q9HC16). The assay can be described thus: qHTS for inhibitors of Vif-A3G interactions: Validation (AID 588379; active = well fitted curve in the direction sought with a large enough effect; an effect the other way counts as inactive or inconclusive; also: 0% is about no effect). In a few lines: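 HeLa cells stably expressing Vif and A3G-eYFP, 700 cells/well, incubated overnight at 37 deg C, then exposed to compound overnight at 37 deg C. Inhibition of Vif-mediated degradation read as increased yellow fluorescence (Ex 488/Em 500-530) by laser-scanning cytometry.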

Cytochrome P450 2C19 (Homo sapiens), sequence (P33261 whole entry, looked up): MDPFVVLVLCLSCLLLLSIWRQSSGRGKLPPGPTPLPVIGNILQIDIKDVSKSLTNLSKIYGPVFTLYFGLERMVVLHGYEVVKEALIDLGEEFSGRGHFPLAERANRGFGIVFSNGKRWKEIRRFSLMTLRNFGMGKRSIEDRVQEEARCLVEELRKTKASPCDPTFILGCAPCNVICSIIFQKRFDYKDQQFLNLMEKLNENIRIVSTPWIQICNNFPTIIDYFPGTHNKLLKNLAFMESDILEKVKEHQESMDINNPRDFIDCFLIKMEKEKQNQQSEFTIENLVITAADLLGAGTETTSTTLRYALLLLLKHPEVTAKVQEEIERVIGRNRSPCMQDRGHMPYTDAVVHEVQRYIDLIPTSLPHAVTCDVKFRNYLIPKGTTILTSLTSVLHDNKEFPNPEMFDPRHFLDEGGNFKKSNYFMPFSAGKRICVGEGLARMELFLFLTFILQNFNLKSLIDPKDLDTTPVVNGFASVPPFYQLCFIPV
Cytochrome P450 2D6 (Homo sapiens), sequence (P10635 whole entry, looked up): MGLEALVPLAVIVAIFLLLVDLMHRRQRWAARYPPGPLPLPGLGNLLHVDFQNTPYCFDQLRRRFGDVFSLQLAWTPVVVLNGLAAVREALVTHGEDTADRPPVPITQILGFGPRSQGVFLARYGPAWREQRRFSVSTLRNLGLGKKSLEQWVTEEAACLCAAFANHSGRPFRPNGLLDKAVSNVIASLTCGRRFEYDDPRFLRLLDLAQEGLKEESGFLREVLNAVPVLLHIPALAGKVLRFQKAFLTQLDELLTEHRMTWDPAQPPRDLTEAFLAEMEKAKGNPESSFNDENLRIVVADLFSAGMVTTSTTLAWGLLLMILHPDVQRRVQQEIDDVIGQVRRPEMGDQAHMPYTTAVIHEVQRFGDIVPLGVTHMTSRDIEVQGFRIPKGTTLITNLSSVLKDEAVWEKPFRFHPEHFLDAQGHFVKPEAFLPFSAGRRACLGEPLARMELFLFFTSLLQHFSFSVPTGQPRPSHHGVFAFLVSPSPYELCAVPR
3',5'-cyclic-AMP phosphodiesterase 4B (Homo sapiens), sequence (Q07343 whole entry, looked up): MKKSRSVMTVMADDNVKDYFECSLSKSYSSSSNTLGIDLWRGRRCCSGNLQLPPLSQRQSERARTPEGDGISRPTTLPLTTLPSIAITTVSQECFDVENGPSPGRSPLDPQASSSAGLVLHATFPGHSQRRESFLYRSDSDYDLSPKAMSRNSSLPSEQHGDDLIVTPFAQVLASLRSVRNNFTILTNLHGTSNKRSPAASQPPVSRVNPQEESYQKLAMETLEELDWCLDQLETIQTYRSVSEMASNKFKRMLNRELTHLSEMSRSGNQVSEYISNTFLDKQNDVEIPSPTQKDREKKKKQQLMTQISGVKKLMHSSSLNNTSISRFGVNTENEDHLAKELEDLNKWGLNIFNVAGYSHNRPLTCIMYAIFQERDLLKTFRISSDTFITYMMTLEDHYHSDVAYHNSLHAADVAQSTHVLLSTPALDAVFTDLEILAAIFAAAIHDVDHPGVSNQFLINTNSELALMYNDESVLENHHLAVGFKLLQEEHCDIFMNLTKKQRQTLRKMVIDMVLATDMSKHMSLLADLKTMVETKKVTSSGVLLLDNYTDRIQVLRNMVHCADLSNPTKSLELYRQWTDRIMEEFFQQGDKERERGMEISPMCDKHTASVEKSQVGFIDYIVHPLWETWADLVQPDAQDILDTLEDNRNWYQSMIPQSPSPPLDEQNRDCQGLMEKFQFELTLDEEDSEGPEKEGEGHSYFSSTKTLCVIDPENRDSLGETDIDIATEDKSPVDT
Cytochrome P450 2C9 (Homo sapiens), sequence (P11712 whole entry, looked up): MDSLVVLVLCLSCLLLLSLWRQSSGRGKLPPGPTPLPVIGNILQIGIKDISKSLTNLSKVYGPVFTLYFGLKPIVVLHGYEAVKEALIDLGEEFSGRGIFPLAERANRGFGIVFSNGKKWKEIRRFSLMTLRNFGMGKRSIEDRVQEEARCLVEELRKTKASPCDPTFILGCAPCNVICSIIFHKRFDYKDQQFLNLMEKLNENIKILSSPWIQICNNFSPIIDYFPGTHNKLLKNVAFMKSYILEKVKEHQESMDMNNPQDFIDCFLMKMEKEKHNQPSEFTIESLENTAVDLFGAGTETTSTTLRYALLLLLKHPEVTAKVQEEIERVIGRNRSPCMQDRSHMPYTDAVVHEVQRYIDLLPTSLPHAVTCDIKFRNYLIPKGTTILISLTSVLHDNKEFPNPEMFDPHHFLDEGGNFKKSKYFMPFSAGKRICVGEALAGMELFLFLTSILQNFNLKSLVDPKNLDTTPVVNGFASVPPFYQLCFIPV
Glucocorticoid receptor (Homo sapiens), sequence (P04150 whole entry, looked up, the tested form may be a part): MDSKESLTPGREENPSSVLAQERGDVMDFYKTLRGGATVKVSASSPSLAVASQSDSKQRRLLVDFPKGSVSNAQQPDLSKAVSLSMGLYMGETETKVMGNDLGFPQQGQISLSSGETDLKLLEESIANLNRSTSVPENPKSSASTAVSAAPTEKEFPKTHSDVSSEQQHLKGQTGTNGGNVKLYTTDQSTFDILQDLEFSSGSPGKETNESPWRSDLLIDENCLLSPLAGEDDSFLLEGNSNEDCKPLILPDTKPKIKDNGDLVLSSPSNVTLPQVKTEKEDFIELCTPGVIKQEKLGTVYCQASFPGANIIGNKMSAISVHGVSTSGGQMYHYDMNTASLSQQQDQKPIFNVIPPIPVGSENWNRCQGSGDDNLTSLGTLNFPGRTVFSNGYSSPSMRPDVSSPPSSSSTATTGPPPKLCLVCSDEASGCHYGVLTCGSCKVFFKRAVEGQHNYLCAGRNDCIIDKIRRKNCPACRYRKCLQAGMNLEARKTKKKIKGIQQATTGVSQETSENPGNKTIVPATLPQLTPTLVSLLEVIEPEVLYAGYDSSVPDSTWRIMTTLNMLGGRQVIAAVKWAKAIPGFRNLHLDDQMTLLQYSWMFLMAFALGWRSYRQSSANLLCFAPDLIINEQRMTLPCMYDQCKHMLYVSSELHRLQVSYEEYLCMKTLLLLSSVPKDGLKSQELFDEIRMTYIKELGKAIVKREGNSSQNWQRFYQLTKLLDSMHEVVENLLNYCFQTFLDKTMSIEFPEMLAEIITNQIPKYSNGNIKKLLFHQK
Cytochrome P450 3A4 (Homo sapiens), sequence (P08684 whole entry, looked up): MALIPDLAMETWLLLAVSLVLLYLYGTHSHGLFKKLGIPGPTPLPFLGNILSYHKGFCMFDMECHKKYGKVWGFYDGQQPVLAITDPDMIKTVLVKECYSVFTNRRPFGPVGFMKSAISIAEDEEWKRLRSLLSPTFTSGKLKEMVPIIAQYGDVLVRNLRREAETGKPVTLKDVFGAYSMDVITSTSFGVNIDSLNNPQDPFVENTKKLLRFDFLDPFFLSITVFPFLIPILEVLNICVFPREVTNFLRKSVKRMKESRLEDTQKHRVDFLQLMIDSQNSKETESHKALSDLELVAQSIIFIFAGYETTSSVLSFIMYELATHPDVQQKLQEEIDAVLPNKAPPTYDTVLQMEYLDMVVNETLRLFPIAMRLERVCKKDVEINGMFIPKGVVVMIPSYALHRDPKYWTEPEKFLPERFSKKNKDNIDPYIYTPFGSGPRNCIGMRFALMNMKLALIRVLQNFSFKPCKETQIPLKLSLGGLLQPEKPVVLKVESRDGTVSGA
Tumor susceptibility gene 101 protein (Homo sapiens), sequence (Q99816 whole entry, looked up, the tested form may be a part): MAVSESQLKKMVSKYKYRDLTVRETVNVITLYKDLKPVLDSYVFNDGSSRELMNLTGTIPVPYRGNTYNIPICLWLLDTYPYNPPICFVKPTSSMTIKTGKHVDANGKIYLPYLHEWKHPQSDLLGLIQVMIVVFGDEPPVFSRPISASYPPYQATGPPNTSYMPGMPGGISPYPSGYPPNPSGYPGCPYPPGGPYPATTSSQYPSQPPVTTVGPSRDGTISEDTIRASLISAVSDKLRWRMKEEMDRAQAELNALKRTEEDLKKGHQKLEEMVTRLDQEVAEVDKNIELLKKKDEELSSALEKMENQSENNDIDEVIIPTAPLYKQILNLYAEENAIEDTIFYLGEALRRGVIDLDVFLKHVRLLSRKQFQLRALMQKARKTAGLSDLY
DNA dC->dU-editing enzyme APOBEC-3G (Homo sapiens), sequence (Q9HC16 whole entry, looked up): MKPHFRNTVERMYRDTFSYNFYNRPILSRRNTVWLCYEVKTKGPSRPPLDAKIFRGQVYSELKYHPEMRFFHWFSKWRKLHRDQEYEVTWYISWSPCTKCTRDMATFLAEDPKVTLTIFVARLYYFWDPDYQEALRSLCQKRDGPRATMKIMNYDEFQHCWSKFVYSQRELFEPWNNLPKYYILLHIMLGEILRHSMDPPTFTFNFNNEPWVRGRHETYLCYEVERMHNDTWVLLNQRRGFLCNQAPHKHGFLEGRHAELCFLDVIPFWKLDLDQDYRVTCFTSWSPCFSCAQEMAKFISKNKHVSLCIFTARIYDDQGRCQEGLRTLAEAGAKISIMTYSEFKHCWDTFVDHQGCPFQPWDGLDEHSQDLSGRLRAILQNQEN

Regarding `OC1(c2cccc(C(F)(F)F)c2)CCN(c2ncnc3c2[nH]c2ccccc23)CC1`, the Potency in assay [1] is greater than 20.6 µM.
Consider `CCOc1cccc(-c2nnc3sc(C4CCCCC4)nn23)c1`, for which the Potency in assay [1] was greater than 20.6 µM.
`Cn1c(NCc2ccccc2)nc2c1c(=O)n(Cc1ccc(Br)cc1)c(=O)n2C`: the Potency in [1] was greater than 20.6 µM.
Consider `O=c1c(-c2ccc3c(c2)OCCO3)c(C(F)(F)F)oc2cc(O)cc(O)c12`, for which the Potency in [1] was greater than 20.6 µM.
As to `CCCCSc1nc(N)c(C#N)c(-c2cccs2)c1C#N`, the Potency in assay [1] is greater than 20.6 µM.
In the case of `Cn1c(NCC(O)c2ccccc2)nc2c1c(=O)n(Cc1ccc(Cl)c(Cl)c1)c(=O)n2C` (stereo unspecified), the Potency in assay [1] was greater than 20.6 µM.
Take `c1ccc2c(c1)CCN(c1ncnc3c1[nH]c1ccccc13)C2`: in assay [1], the Potency is greater than 20.6 µM.
For the molecule `N#Cc1c(N)nc(SCc2ccccn2)c(C#N)c1-c1cccs1`, in [1], the Potency was greater than 20.6 µM.
On to `COc1ccc(-c2nn(C)c(=O)c3ccccc23)cc1NS(C)(=O)=O`, for which the Potency in assay [1] was greater than 20.6 µM.
In the case of `CCc1cc2c(=O)c(-c3nc4ccccc4[nH]3)coc2cc1OC(=O)N1CCOCC1`, in [1], the Potency was greater than 20.6 µM.
Consider `CSc1nc(N)nc(SCC(=O)C23CC4CC(CC(C4)C2)C3)c1C#N`, for which the Potency in [1] is greater than 20.6 µM.
Still for that read-out and setting: for `Cc1ccc2[nH]c3c(N4CCN(Cc5ccccc5)CC4)ncnc3c2c1` the value was greater than 20.6 µM; for `COc1cccc(-c2nc(N3CCCCC3)c3ccccc3n2)c1O`, greater than 20.6 µM; for `Nc1nonc1C(=O)NCCN=Cc1cc(Cc2ccccc2)cc(Br)c1O`, greater than 20.6 µM.
As for `COc1ccc2[nH]c3c(N4CCN(Cc5ccc6c(c5)OCO6)CC4)ncnc3c2c1`, in [1], the Potency is greater than 20.6 µM.
Consider `N#CC1=C(N)NC(SCc2ccc(Cl)cc2)=C(C#N)C12CCCCC2`, for which, in assay [1], the Potency is greater than 20.6 µM.
Take `CN1CCc2c(sc3ncn4nc(-c5ccccc5O)nc4c23)C1`: the Potency in assay [1] was greater than 20.6 µM.
Consider `Fc1ccc2[nH]c3c(N4CCN(Cc5ccc6c(c5)OCO6)CC4)ncnc3c2c1`, for which, in [1], the Potency was greater than 20.6 µM.
`N#CC(C(=O)NC1CC1)c1nc2ccccc2nc1N1CCN(C/C=C/c2ccccc2)CC1` (stereo unspecified): the Potency in assay [1] is greater than 20.6 µM.
In the case of `Cn1c(N2CCN(c3ccccn3)CC2)nc2c1c(=O)n(Cc1ccc(Cl)cc1)c(=O)n2C`, the Potency in [1] is greater than 20.6 µM.
On to `Cc1ccc(S(=O)(=O)N2CCN(c3nc(C(C)C)c4c(c3C#N)CC(C)(C)OC4)CC2)cc1`, for which the Potency in assay [1] is greater than 20.6 µM.
For the molecule `COc1cccc(C(=O)Nc2ccc(-c3nnc(-c4ccco4)o3)cc2)c1`, the Potency in assay [1] is greater than 20.6 µM.
On to `O=C(Nc1ccc(N2CCN(C(=O)c3ccccc3)CC2)c(Cl)c1)c1ccc(Br)o1`, for which, in assay [1], the Potency was greater than 20.6 µM.
As for `CCC(=O)Oc1oc(-c2ccccc2)nc1C=Nc1ccccc1OC`, in assay [1], the Potency was greater than 20.6 µM.
As to `COc1cccc(-c2nnc3sc(-c4cccs4)nn23)c1`, the Potency in assay [1] is greater than 20.6 µM.
For the molecule `O=C1CC(N(O)C2CC(=O)N(Cc3ccccc3)C2=O)C(=O)N1Cc1ccccc1` (stereo unspecified), in [1], the Potency was greater than 20.6 µM.
Regarding `Cc1ccc2[nH]c3c(N4CCN(Cc5ccc6c(c5)OCO6)CC4)ncnc3c2c1`, the Potency in [1] is greater than 20.6 µM.
Take `CN[C@@H]1[C@H](O)[C@H](NC)[C@@H]2O[C@]3(O)C(=O)C[C@@H](C)O[C@H]3O[C@@H]2[C@H]1O`: in assay [1], the Potency was greater than 46 µM. Further, in assay [2], the Potency result is “inactive”.
On to `CC(C)C[C@@H](CC(=O)N[C@@H](CCCN)CC(=O)N[C@@H]1CCNC[C@H]1C(=O)N[C@H](CC(=O)N[C@@H](CCC(=O)O)CC(=O)O)Cc1ccccc1)NC(=O)[C@@H]1CNCC[C@H]1N`, for which the Potency in [3] was greater than 46 µM. The Potency entry in [2], in assay [4], in assay [5], in [6] and in [7] was “inactive” in each case.
As for `CCN(CC)C(=O)c1sc2nc(-c3cccs3)cc(-c3cccs3)c2c1N`, the Potency in assay [1] was greater than 20.6 µM. Also, the Potency entry in [8] was “inactive”.
For the molecule `C=C[C@@](C)(O)CC[C@H]1[C@]2(C)CCCC(C)(C)[C@H]2CC[C@]1(C)O`, the figures for the Potency in assay [1], in assay [3] and in assay [7] were greater than 46 µM, greater than 46 µM and 2 µM (active), respectively. In addition, the Potency result in [2] and in assay [6] was “inactive” throughout.
`Cc1c(C(=O)O)c(O)cc2c1C(=O)c1c(O)c([C@@H]3O[C@H](CO)[C@@H](O)[C@H](O)[C@@H]3O)c(O)c(O)c1C2=O`: the Potency in [1] and in assay [3] was greater than 46 µM in each case. The Potency entry in assay [2], in assay [5], in assay [6] and in [7] was “inactive” each time.
As for `O=C1C[C@H](c2ccccc2)Oc2cc(O)cc(O)c21`, the Potency in assay [1] was greater than 46 µM; in [3], greater than 46 µM; in assay [5] it was 12.6 µM (active); in [9], 12.6 µM (active); in assay [6], 20 µM (active); in assay [7], 0.631 µM (active). In addition, the Potency entry in [2] and in assay [10] was “inactive” in each case. In addition, the call in assay [11] was inactive.
With `CC1=CC(=O)C2=C(C)CC[C@@H]3[C@H](OC(=O)[C@H]3C)[C@H]12`, the Potency in [1] and in assay [3] was greater than 46 µM each time. In addition, in assay [2], the Potency result is “inactive”.
As for `COc1ccc(-c2coc3ccc(O[C@@H]4O[C@@H](COC(C)=O)[C@@H](OC(C)=O)[C@@H](OC(C)=O)[C@H]4OC(C)=O)c(OC(C)=O)c3c2=O)cc1`, the Potency in [1] and in assay [3] was greater than 46 µM each time. Also, the Potency entry in assay [5], in [6] and in assay [7] was “inactive” each time.
In the case of `Cc1oc2cc(O)ccc2c(=O)c1-c1cnn(-c2ccccc2)c1`, the Potency in assay [1] was greater than 20.6 µM.
For the molecule `CC(C)C[C@@H](CC(=O)N[C@@H](CCC(=O)O)CC(=O)O)NC(=O)[C@@H]1CNCC[C@H]1NC(=O)C[C@H](CCCN)NC(=O)C[C@H](Cc1c[nH]c2ccccc12)NC(=O)[C@@H]1CCCC[C@H]1N`, the Potency in assay [3] is greater than 46 µM. The Potency entry in assay [2], in assay [4], in assay [5], in assay [6] and in assay [7] was “inactive” each time.
Turning to `CC(=O)OC[C@@H]1O[C@@H](Oc2cc(OC(C)=O)c3c(=O)cc(-c4ccc(OC(C)=O)c(OC(C)=O)c4)oc3c2)[C@H](OC(C)=O)[C@H](OC(C)=O)[C@@H]1OC(C)=O`, in assay [1], the Potency was greater than 46 µM. In addition, the Potency entry in assay [2], in [5] and in assay [6] was “inactive” throughout.
On to `CCCCN(CCCC)c1nc2ccccc2nc1C(C#N)C(=O)NCCCOC` (stereo unspecified), for which the Potency in [1] was greater than 20.6 µM.
In the case of `OCc1ccncc1.OCc1ccncc1.[Cl][Pt]([Cl])([Cl])[Cl]`, the Potency was greater than 46 µM in [1] and greater than 9.22 µM in assay [3]. For the same molecule, the activity change, negative = inhibition in assay [2] is 0.578% [at 11.4 µM]. For the same molecule, the Potency result in [4] is “inactive”.

Source of the values: PubChem BioAssay (NCATS).
